Screens deposited in PubChem by National Center for Advancing Translational Sciences (NCATS).
Compounds with a hit are over-represented: about 8.1% of the library has one in this group of screens.
PINK1 expr mod: PINK1 expression modulation; PINK1 immunofluorescence, high-content cytometry, 24 h; Potency, µM (top dose mostly 76.6 µM), hits mostly activators; actives 0.2% (n = 410,000); AID 624263; active = well fitted activation curve with a large enough effect; inconclusive = small, poorly fitted or top-dose-only effect; cell line not stated here; note: nearly all actives have a fitted effect of over 65% in size
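PINK1 protein level read as immunofluorescence by microplate cytometer in a fixed, stained stable cell line after 24 h exposure to five compound concentrations, with CCCP as control.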
ClpP mod: qHTS Assay for Activators of ClpP; AID 651965, 2013; Potency, µM (highest dose often 57.5 µM); actives 1.9% (n = 340,000); purified B. subtilis ClpP, FRET peptide cleavage, 20 min; ATP-dependent Clp protease proteolytic subunit (Bacillus subtilis (strain 168)), P80244; active = well fitted falling curve with a large enough effect; inconclusive = small, poorly fitted or top-dose-only effect; inactive = no such curve, though single readings can be large or run the other way; note: the source files actives as falling curves though it sought activators and does not explain the sign; nearly all actives have a fitted effect of over 65% in size
Target sequence (P80244 whole entry, looked up): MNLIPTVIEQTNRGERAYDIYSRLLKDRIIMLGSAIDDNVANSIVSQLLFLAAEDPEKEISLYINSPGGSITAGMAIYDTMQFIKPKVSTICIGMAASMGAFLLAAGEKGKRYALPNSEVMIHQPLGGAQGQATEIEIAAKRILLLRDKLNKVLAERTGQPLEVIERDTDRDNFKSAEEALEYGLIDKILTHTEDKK
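ClpP 10 microg/mL final, pH 8 Tris/KCl buffer with BSA, glycerol, Tween-20; compound pinned in; FRET-FV substrate; RT 20 min; Ex320/Em430; ΔFRET vs ADEP 5.8 microM, DMSO, no enzyme.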
RORgamma inh: inhibitors of mouse ROR gamma transcriptional activity | Drosophila S2 Gal4-RORgamma UAS-luciferase reporter, 20 h | P51450 | AID 2551 | actives 5.4% (n = 310,000) | Potency, µM (top dose mostly 53.6 µM), actives largely listed as inhibitors; note: nearly all actives have a fitted effect of over 60% in size
Target sequence (P51450 whole entry, looked up, the tested form may be a part): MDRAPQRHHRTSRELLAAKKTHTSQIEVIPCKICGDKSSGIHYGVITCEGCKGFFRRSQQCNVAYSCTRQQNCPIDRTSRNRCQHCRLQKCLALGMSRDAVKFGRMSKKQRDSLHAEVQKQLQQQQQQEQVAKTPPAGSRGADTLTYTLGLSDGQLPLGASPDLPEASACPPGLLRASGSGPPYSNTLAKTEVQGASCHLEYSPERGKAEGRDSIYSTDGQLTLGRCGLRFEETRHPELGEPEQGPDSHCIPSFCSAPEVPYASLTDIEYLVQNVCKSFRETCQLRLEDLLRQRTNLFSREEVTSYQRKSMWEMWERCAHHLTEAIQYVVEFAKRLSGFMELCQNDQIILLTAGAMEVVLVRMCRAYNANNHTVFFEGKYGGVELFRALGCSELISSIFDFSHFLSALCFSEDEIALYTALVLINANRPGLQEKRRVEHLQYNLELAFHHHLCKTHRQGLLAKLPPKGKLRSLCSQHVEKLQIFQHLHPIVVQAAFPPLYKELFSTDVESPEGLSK
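A Gal4/UAS one-hybrid system in insect cells: metallothionein-promoter Gal4–ROR gamma fusion plus Photinus luciferase reporter. Copper sulfate 700 uM final, 20 hr ambient incubation, luminescent detection after 10 min with reagent.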
Sfp inh: blocks B. subtilis Sfp PPTase activity; Q9F4F7; Biochemical Sfp PPTase activity, qHTS; Potency, µM, hits mostly inhibitors; actives 3.5% (n = 310,000); AID 1490;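 note: the enzyme is Sfp with the accession as filed and its product quenches rhodamine fluorescence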
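After 15 min at room temperature with compound, 15 nM Sfp received 5 uM rhodamine-CoA plus 12.5 uM BHQ-2-ybbR (50 mM Hepes pH 7.6, 10 mM MgCl2). Rate came from the fluorescence difference over 30 min, ex 525/em 598 nm.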
Epigenetic reg: derepresses silenced GFP reporter in murine cells | murine LDR cells, GFP reporter derepression, 30 h | Potency, µM (doses to about 53.9 µM), most hits filed as activators | actives 0.2% (n = 280,000) | AID 1865; note: nearly all actives have a fitted effect of over 60% in size
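In this reporter-derepression format, murine cells bearing a silenced integrated CMV-GFP locus incubate with test compound (30 h, 37 C), then are washed and imaged; fluorescent objects of 20–120 um count as induced cells.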
VP16 counter: Gal4-VP16 reporter inhibition counter-screen; Potency, µM (top dose mostly 53.6 µM), hits mostly inhibitors; actives 3.5% (n = 310,000); AID 2546; Drosophila S2 Gal4-VP16 UAS-luciferase, luminescence, 20 h;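 note: Gal4-VP16 expression switched on by copper sulfate through the metallothionein promoter; nearly all actives have a fitted effect of over 50% in size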
Numbers stand for hits; - = inactive; ? = inconclusive; . = no result shown; [ ] = another dose, or the depositor's remark. Unless noted, calls come from the whole dose curve; as a rule, active = well fitted curve in the direction sought with a large enough effect; inconclusive = small, poorly fitted or top-dose-only effect, or another doubt; inactive = no such curve, though single readings can be large; an effect the other way counts as inactive or inconclusive.

SMILES | PINK1 expr mod | ClpP mod | RORgamma inh | Sfp inh | Epigenetic reg | VP16 counter
CCCc1cc(=O)oc2cc(C)c3c(C(C)(C)C)coc3c12 | - | ? | . | . | - | .
NC(=S)N/N=C/c1ccc(-c2ccccc2)o1 | - | - | 1.4µM | - | - | 5µM
COc1ccc2c(Sc3ccccc3)c(C(=O)N3CCC(C)CC3)[nH]c2c1 | - | - | . | . | - | .
COc1ccc(CNC(=S)Nc2cccc(OC)c2)cc1 | - | - | 17.8µM | - | . | 12.6µM
CCn1c(=S)[nH]c2sc3c(c2c1=O)CCCC3 | - | - | 0.45µM | - | . | 0.63µM
O=C(O)Cn1nc(-c2ccccc2)oc1=O | - | - | - | - | - | -
CN(Cc1cn(Cc2ccccc2)nc1-c1ccc2c(c1)OCO2)Cc1nccn1C | - | . | 13µM | - | - | -
C=C(C)C1Cc2c(C)nn(-c3ccccn3)c2C1 (stereo unspecified) | - | - | 13µM | - | - | ?
COc1ccc(NC(=O)CSC2=C(C#N)C(c3ccco3)C3=C(CCCC3=O)N2)c(OC)c1 (stereo unspecified) | - | - | - | ? | - | -
O=C(Nc1ccc(F)cc1)c1cc(-c2ccccn2)nc2c(Cl)cccc12 | - | - | 13µM | - | . | -
CC(O)C1CCC2C3CCC4CC(O)CCC4(C)C3CCC12C (stereo unspecified) | . | . | -[10 µM] | - | . | -
Cc1ccc(-n2ncc3c2CCCC3NC(=O)c2ocnc2C)cc1C (stereo unspecified) | - | - | - | - | . | 7.1µM
O=C(NNC(=O)c1cc2ccccc2o1)c1ccc(F)cc1 | - | - | . | . | . | .
COc1ccc2c(/C=N/NS(=O)(=O)c3ccc(C)cc3)c[nH]c2c1 | - | . | - | 56µM | - | -
COc1ccccc1N1CCN(C(=O)CCC(=O)N2CCN(c3ccccc3OC)CC2)CC1 | - | - | - | - | . | -
O=S(=O)(c1ccccc1)c1nnn2c1nc(NCc1ccccc1)c1cc(Cl)ccc12 | - | ? | . | . | - | .
CCOC(=O)CSC1=C(C#N)C(c2ccccc2OC)CC(=O)N1 (stereo unspecified) | - | - | - | - | - | -
Cc1occc1-c1nnc(SCC(=O)Nc2nc(C(C)(C)C)cs2)o1 | 14.1µM | - | ? | - | - | ?
CCCCN(C)C(=O)CCCCn1c(=O)[nH]c2cc(OCC)c(OCC)cc2c1=O | - | 35.5µM | - | - | - | -
COC(=O)c1c(-c2ccc(C)cc2)csc1NC(=O)C1CC=CCC1C(=O)O (stereo unspecified) | - | 16µM | ? | - | - | -
Fc1ccc(-c2cc(C(F)(F)F)nc(NCc3cccs3)n2)cc1 | ? | 32µM | - | - | - | -
Cc1cccc(OCCCn2c(CCNC(=O)C3CCCCC3)nc3ccccc32)c1 | ? | - | . | . | - | .
CC(=O)N(C)Cc1ccc(C(=O)CCl)cc1 | - | . | - | 79.4µM | - | -
N/C(=N\OC(=O)c1ccc(Cl)c(Cl)c1)c1ccccn1 | - | - | ? | - | - | ?
CCn1ccnc1CN(C)Cc1cn(-c2ccc(C)cc2)nc1-c1cccc(C)c1 | - | . | 1.6µM | ? | - | 10µM
SMILES | PINK1 expr mod | ClpP mod | RORgamma inh | Sfp inh | Epigenetic reg | VP16 counter
Cc1cc(NC(=O)c2cncc(Br)c2)ccc1NC(=O)c1cc2ccccc2o1 | - | - | ? | - | . | 11µM
Cc1ccc2cccc(NC(=O)COc3ccccc3Cl)c2n1 | - | ? | . | . | - | .
COc1ccccc1-c1n[nH]c(=S)n1N | - | - | - | 44.7µM | - | -
CN(CC(=O)Nc1sc2c(c1C#N)CCCCC2)Cc1nc2ccccc2c(=O)[nH]1 | - | - | 13µM | - | - | -
COc1ccc2c(c1)-c1nc(NC(=O)c3cc(Cl)ccc3OC)sc1CC2 | - | - | . | . | - | .
COc1ccc(-c2c(C)nc3c(-c4ccccn4)cnn3c2N)cc1 | - | - | 5.01µM | - | . | 10µM
Cc1cnc2ccccc2c1C | . | - | . | . | . | .
CC(=O)Oc1ccccc1/C=C/c1nc2ccccc2c(=O)o1 | - | . | 8.9µM | - | . | 10µM
Cc1ccc(-c2nnc(SCCC(=O)N3CCOCC3)o2)cc1 | - | - | 6.3µM | - | - | -
COc1ccc(C2C(C#N)=C(N)Oc3cc(C)n(Cc4ccncc4)c(=O)c32)cc1 (stereo unspecified) | - | - | - | - | - | -
O=C(Nc1cnccn1)c1ccncc1 | - | - | - | - | - | -
CSc1nc(O)c(C(c2ccc(O)cc2)c2c(O)nc(SC)[nH]c2=O)c(=O)[nH]1 | - | - | -[1.91 µM] | 50µM | . | -
COc1ccc(OCC(=O)c2c(O)c3ccccc3oc2=O)cc1 | - | - | - | 20µM | - | -
CCN1Cc2cccc(C(=O)Nc3ccc(F)cc3)c2C1=O | - | - | . | . | - | .
c1ccc2c3c([nH]c2c1)CCCC3 | - | - | . | . | . | .
CC(C)(C)c1cc(NC(=O)CSc2nnc(N)s2)n(-c2ccccc2)n1 | - | 28.2µM | ? | - | - | -
COc1ccc(C2=C(N3CCN(c4cccc(C)c4)C(C)C3)c3ccccc3C2=O)cc1 (stereo unspecified) | - | - | . | . | - | .
COc1ccc(CCC(=O)NCc2ccc3c(c2)CCN3C(=O)c2ccc(C)cc2)cc1 | - | - | . | . | - | .
CC(=O)N1CCC(=NNc2ncc(C(F)(F)F)cc2Cl)CC1 | - | - | 3.2µM | ? | - | ?
CCC1CN(CCNC(=O)c2ccc3c(c2)OCCO3)Cc2cc(OC)ccc2O1 (stereo unspecified) | - | . | . | . | . | .
COc1ccccc1NC(=O)COC(=O)/C=C/c1cccs1 | - | - | . | . | . | .
CCN(CC)C(=O)CSc1nc(-c2ccco2)cc(C(F)(F)F)c1C#N | - | 31.6µM | ? | - | - | -
CSc1ccc(CN(C)CCc2ccccn2)cc1 | - | - | - | 50.1µM | . | -
Cc1[nH][nH]c(=O)c1C(c1ccc(-c2cccc(C(=O)O)c2)o1)c1c(C)[nH][nH]c1=O | - | . | - | 15.8µM | - | -
COc1ccc(OC)c(/C(O)=C/C(=O)C(=O)Nc2cc(C)cc(C)c2)c1 | - | - | 2.51µM | - | - | 17.8µM
COC(=O)c1ccc(NC(=O)COc2ccc([N+](=O)[O-])cc2)cc1 | - | - | - | - | - | 10µM
